From PubChem BioAssay AID492998 (Southern Research Specialized Biocontainment Screening …, 2010) come the findings set out here.

Molecules are shown by their SMILES. The whole screen tested about 2,300 compounds, of which about 550 (24%) were called active. How the calls were made is not given here. The list is a sample of the results. A call without a number means that no potency is given here. Potency and affinity values are given separately.

A short description of the assay: Vero E6 cell cytotoxicity, dose response, cytotoxicity control for non-replicating M. tuberculosis project, secondary assay (AID 492998). The note with it: series mostly up to 20 µM.
Consider `O=C(CN1CCN(c2ccccc2)CC1)Nc1nnc(-c2ccccc2)s1`, for which the compound was called inactive.
Next, `Cc1ccc(C(=O)COC(=O)c2cccs2)cc1`: “inactive”.
As for `CCCCCn1nnc2c(=O)oc3ccccc3c21`, the call was inactive.
Next, `CCOc1ccc(NCC(=O)c2ccc(C)cc2)cc1`: “inactive”; `CCc1ccc(C2=C/C(=C/c3cccnc3)C(=O)O2)cc1`: “inactive”.
On to `O=C(NN=C1C2CC3CC1CC(Cl)(C3)C2)c1cccs1`, for which the result was inactive.
Next, `CC(C)(C)c1ccc(NC(=O)COc2ccc(-n3ccnc3)cc2)cc1`: “inactive”; `Cn1c(-c2cccc([N+](=O)[O-])c2)cnc1NCc1cccc(F)c1`: “inactive”; `Cc1cc(Cl)ccc1OC(C)C(=O)Nc1ccc([N+](=O)[O-])cn1` (stereo not given): “inactive”.
`Cc1ccc(C)c(NC(=O)c2cc([N+](=O)[O-])cc([N+](=O)[O-])c2)c1`: the result was inactive.
Next, `O=C(C/C=N\OCc1ccc([N+](=O)[O-])cc1)Nc1ccc(F)cc1F`: “inactive”.
Next, `Cc1cc(C)cc(OC(=O)CCN2C(=O)c3ccccc3C2=O)c1`: “inactive”; `O=C1c2ccccc2C(=O)N1CCOc1ccc(F)cc1`: “inactive”.
With `O=c1oc2ccccc2c(Nc2ccccc2O)c1[N+](=O)[O-]`, the result was inactive.
Next, `CCOc1ccc(NC(=O)c2nnn(CC(=O)Nc3ccccc3OC)c2N)cc1`: “inactive”; `O=C(c1cc2ccccc2o1)N1CCN(Cc2ccccc2)CC1`: “inactive”.
Next, `C/C(=N\NC(=O)c1ccccc1)c1nc2ccccc2n1C`: “inactive”.
Next, `C/C(=N\NC(=O)c1ccc([N+](=O)[O-])c(C)c1)c1ccccc1Cl`: “inactive”.
`COc1cc(/C=N/N(C)C)ccc1OC(=O)c1cccs1`: the result was inactive.
Next, `Cc1cc(Cl)cc(C)c1OCCCCn1ccnc1`: “inactive”.
Consider `Clc1ccc(SCCCCn2ccnc2)cc1`, for which the result was inactive.
Next, `Cc1ccc(CCC(=O)Nc2ccccc2F)s1`: “inactive”.
Regarding `O=C(COC(=O)c1ccccc1)NCc1cccs1`, the compound was called inactive.
Next, `O=C(CCc1ccc(Oc2cc([N+](=O)[O-])cc([N+](=O)[O-])c2)cc1)N1CCCCC1`: “inactive”; `CSc1nn(-c2ccc(C(=O)OCC(=O)NC(=O)NC(C)C)cc2)c(=S)s1`: “inactive”; `CCN1C(=O)CC(N2CCC(c3nc4ccccc4[nH]3)CC2)C1=O` (stereo not given): “inactive”.
Next, `O=C(COC(=O)c1ccccc1)NC12CC3CC(CC(C3)C1)C2`: “inactive”.
Next, `CC(NCCCOc1cccc2ccccc12)c1ccccc1` (stereo not given): “inactive”; `CCOC(=O)C1CSC(CC(=O)Nc2ccc(Cl)c(Cl)c2)C(=O)N1` (stereo not given): “inactive”.
Consider `O=C(C/C=N\OCc1ccc([N+](=O)[O-])cc1)Nc1ccc(Cl)cc1`, for which the result was inactive.
For `CCOc1ccc(C(=O)Nc2ccc(N3CCN(C)CC3)cc2)cc1Br`, the compound was called inactive.
As for `O=C(Nc1nccs1)c1ccc(-c2ccc(Cl)cc2)o1`, the call was inactive.
Next, `O=C(Nc1cccnc1)c1ccc(-c2ccc(Cl)cc2)o1`: “inactive”.
Next, `NC(=O)c1ccc(-c2ccc(Br)cc2)o1`: “inactive”; `O=C(CN1CCC(Cc2ccccc2)CC1)NC(=O)NC1CCCCC1`: “inactive”; `Cc1ccc2[nH]c3c(c2c1)CCCC3NCCO` (stereo not given): “inactive”.
On to `Cc1ccc(-c2nnc(-c3ccccc3)o2)cc1`, for which the outcome was inactive.
Next, `c1ccc(-c2n[nH]c(-c3ccccn3)n2)nc1`: “inactive”; `CCOC(=O)N1CCC(NC(=O)C2CCN(c3nc(-c4ccc(OC)cc4)no3)CC2)CC1`: “inactive”; `COc1cccc(OC(=O)c2cc3ccccc3oc2=O)c1`: “inactive”.
Take `CCOC(=O)Cn1cc(C#N)c2cccc(CC)c21`: the result was inactive.
Next, `Cc1ccc(S(=O)(=O)NCC(=O)OCCOc2cccc(Cl)c2)cc1`: “inactive”; `Cc1cccnc1NC(=O)C1COc2ccccc2O1` (stereo not given): “inactive”; `O=C(OCc1nnc(-c2ccccc2)o1)c1cc([N+](=O)[O-])ccc1Cl`: “inactive”.
Take `CC(C)OC(=O)c1c2c(n3ccccc13)C(=O)c1ccccc1C2=O`: the result was inactive.
`O=C(c1ccc(Br)o1)N1CCC(Cc2ccccc2)CC1`: the outcome was inactive.
Next, `O=C(COc1ccc(Br)cc1)Nc1ccc([N+](=O)[O-])cn1`: “inactive”; `O=C(N/N=C/c1coc2ccccc2c1=O)c1ccc(Cl)cc1`: “inactive”.
Next, `O=C(OCC(=O)N1CCN(c2ccccc2)CC1)c1ccc(Cl)cc1[N+](=O)[O-]`: “inactive”; `COC(=O)C1=C(N)OC2=C(C(=O)CC(C)(C)C2)C1c1cccnc1` (stereo not given): “inactive”.
For the compound `O=C(OCC(=O)N1CCCC1)c1cc(Br)ccc1Cl`, the result was inactive.
As for `O=C(N/N=C/c1ccccn1)c1cccc(S(=O)(=O)Nc2ccccc2Cl)c1`, the call was inactive.
Next, `Cc1ccc2oc(=O)c3cc(C(=O)NCCCN4CCCCCC4)sc3c2c1`: “inactive”; `Cc1cc(C)n2nc(S(=O)(=O)Nc3c(Cl)cccc3Cl)nc2n1`: “inactive”.
As to `CS(=O)(=O)Nc1cccc2cccnc12`, the outcome was inactive.
Next, `CC1C/C(=N/NC(=O)c2cccc(F)c2)c2ccc(O)cc2C1` (stereo not given): “inactive”; `Cc1ccc2nc(NC(=O)COC(=O)c3ccc(Br)o3)sc2c1`: “inactive”.
Next, `O=C(Nc1nccs1)c1ccccn1`: “inactive”; `O=C(O)c1ccccc1-c1ccccc1C(=O)Nc1nc2ccccc2s1`: “inactive”.
Next, `O=C(NNc1nc2ccccc2s1)c1ccc(F)cc1`: “inactive”; `CCOCC(=O)Nc1nc2ccc(C)cc2s1`: “inactive”; `O=C(Nc1c(F)cc(F)cc1Br)c1cc(-c2ccccc2)on1`: “inactive”.
With `CC1=NN(C(=O)c2ccccc2Cl)C(O)(c2ccccc2)C1` (stereo not given), the result was inactive.
Next, `CCc1nnc(N/N=C/c2ccc(N3CCC(C)CC3)c([N+](=O)[O-])c2)n1N`: “inactive”.
Next, `COc1ccc(C(=O)COC(=O)c2ccccc2O)c(OC)c1`: “inactive”.
Next, `COC(=O)c1cc(/C=C/c2ccccc2)on1`: “inactive”; `COc1cc(/C=C2/C(=O)NN(c3ccc(Cl)cc3)C2=O)ccc1OC(=O)c1ccco1`: “inactive”; `CC(C)CNc1nc(=S)nc(N(C)C)[nH]1`: “inactive”.
For the compound `Cc1cccc(NC(=O)COC(=O)CCc2c[nH]c3ccccc23)c1`, the result was inactive.
Next, `O=C(OCC(=O)N1CCN(c2ccccc2)CC1)c1ccc2ccccc2n1`: “inactive”; `O=[N+]([O-])c1ccc(CN2CCN(c3ccc(F)cc3)CC2)o1`: “inactive”; `CCOC(=O)c1cc(-c2csc(COc3ccccc3Cl)n2)on1`: “inactive”.
Next, `O=C(NCCc1ccccc1)c1nc(-c2cccs2)no1`: “inactive”.
Consider `COc1cccc2cc(C(=O)NCc3ccc(F)cc3)c(=N)oc12`, for which the compound was called inactive.
Next, `c1cncc(-c2noc(CC3CCCCC3)n2)c1`: “inactive”.
